# Assay outcomes: PubChem BioAssay, National Center for Advancing Translational Sciences (NCATS)
# BAZ2B inh: qHTS Assay for Inhibitors of BAZ2B; AlphaScreen BAZ2B-H3K14Ac peptide displacement; Potency, µM (titrated, usually from 114 µM), without a hit: top-dose activity change, negative = inhibition, most hits filed as inhibitors; 360,000 tested, 4.4% active; Bromodomain adjacent to zinc finger domain protein 2B (Homo sapiens), Q9UIF8; further: on the % scale 0 is the no-effect control and ±100 the full control effect; nearly all actives have a fitted effect of over 60% in size
#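 Compounds, titrated to a top concentration of 110 uM, were incubated 30 min at room temperature with preformed BAZ2B/acetyl-K14 H3 peptide complex (50 nM each). Proximity signal was measured by AlphaScreen after 20 min with beads.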
# HP1b chromo inh: HTS for Inhibitors of HP1-beta Chromodomain Interactions with Methylated Histone Tails; Chromobox protein homolog 1 (Homo sapiens), P83916; AlphaScreen HP1-beta / biotin-H3K9me3 peptide binding; Potency, µM (series often up to 114 µM), inactives show at the top dose activity change, negative = inhibition, actives largely listed as inhibitors; 390,000 tested, 0.56% active; further: nearly all actives have a fitted effect of over 70% in size
# Target sequence (P83916 whole entry, looked up): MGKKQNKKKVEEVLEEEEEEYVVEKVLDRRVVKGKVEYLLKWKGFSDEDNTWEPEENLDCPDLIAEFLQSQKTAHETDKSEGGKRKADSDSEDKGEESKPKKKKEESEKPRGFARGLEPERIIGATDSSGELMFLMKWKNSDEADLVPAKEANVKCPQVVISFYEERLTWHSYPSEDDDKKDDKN
#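 HP1-beta protein (50 nM final) preincubated 30 min at room temperature with biotinylated H3(1-18)K9me3 peptide (50 nM) in PBS pH 7.4, 0.01% Tween-20, then compound added for 30 min. AlphaScreen streptavidin donor/nickel chelate acceptor beads (10 ug/mL final), 30 min dark, luminescence read.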
# GLS inhibitor: qHTS for Inhibitors of Glutaminase (GLS); GLS enzymatic activity, qHTS titration; Potency, µM (highest dose often 45.5 µM), without a hit: at the top dose activity change, negative = inhibition, actives largely listed as inhibitors; 410,000 tested, 0.21% active; Glutaminase kidney isoform, mitochondrial (Homo sapiens), O94925; further: on the % scale 0 is the no-effect control and ±100 the full control effect
#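 Compounds were pin-transferred onto hKGA, after which L-glutamine (1 mM solution) and a detection mix of glutamate oxidase, HRP and Amplex Red were added. Initial and 30 min RT fluorescence reads were collected.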
# JMJD2A Tudor inh: qHTS Assay for Inhibitors of JMJD2A-Tudor Domain | Lysine-specific demethylase 4A (Homo sapiens), O75164 | AlphaScreen JMJD2A-Tudor / H3K4me3 peptide binding | Potency, µM (doses to about 114 µM), for inactives: at the top dose activity change, negative = inhibition, most hits filed as inhibitors | 390,000 tested, 4.4% active; further: on the % scale 0 is the no-effect control and ±100 the full control effect; nearly all actives have a fitted effect of over 50% in size
# G9a block: qHTS Assay for Inhibitors of Histone Lysine Methyltransferase G9a. Histone-lysine N-methyltransferase EHMT2 (Homo sapiens), Q96KQ7. G9a H3K9 monomethylation, AlphaScreen, 2 h. Potency, µM (highest dose often 102 µM), without a hit: at the top dose activity, negative = inhibition, actives largely listed as inhibitors. 350,000 tested, 8.8% active. AID 504332, 2011; further: on the % scale 0 is the no-effect control and ±100 the full control effect; nearly all actives have a fitted effect of over 75% in size
# Target sequence (Q96KQ7 913-1193 limits assumed): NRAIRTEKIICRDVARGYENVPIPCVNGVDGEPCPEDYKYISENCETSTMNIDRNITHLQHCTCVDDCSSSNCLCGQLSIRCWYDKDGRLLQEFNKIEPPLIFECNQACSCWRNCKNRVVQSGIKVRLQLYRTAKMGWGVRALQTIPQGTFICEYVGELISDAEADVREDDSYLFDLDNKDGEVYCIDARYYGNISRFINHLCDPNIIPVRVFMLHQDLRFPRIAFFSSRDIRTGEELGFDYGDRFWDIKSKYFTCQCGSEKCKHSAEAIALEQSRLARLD
#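 G9a (20 nM) preincubated 15 min RT with compounds, then 500 nM biotinylated H3K9 peptide and 20 uM SAM added; 2 h RT reaction. Monomethyl-H3K9 product detected by AlphaScreen with anti-H3K9me1 antibody, streptavidin donor and anti-rabbit IgG acceptor beads.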
# Starred values were filed as active, the others as inactive; u = inconclusive; x = no result shown; ! = a repeat was not active; [ ] = remark or other dose. Only some compounds are listed: those with a hit (about 10% of all), similar ones and a draw of the others. The call rests on the fitted dose curve; in most records, active means well fitted curve in the direction sought with a large enough effect; inconclusive means small, poorly fitted or top-dose-only effect, or another doubt; inactive means no such curve, though single readings can be large; an effect the other way counts as inactive or inconclusive. Potency means the concentration at half of the fitted maximal effect.
SMILES,BAZ2B inh,HP1b chromo inh,GLS inhibitor,JMJD2A Tudor inh,G9a block
COc1ccc2cc(C(c3nnnn3C(C)(C)C)N3CCc4ccccc4C3)c(=O)[nH]c2c1 (stereo not given),-26.8%,x,x,x,u
CCC(C)NC(=O)C(=O)Nc1c2c(nn1-c1ccccc1)CS(=O)(=O)C2 (stereo not given),u,-14.2%,-9.9%,44.7µM*,u
O=C(CN1C(=O)NC2(CCCC2)C1=O)OCCOc1cccc(Cl)c1,4.8%,27.7%,-1.4%,-15.1%,-10.2%
COC(=O)c1cc(OC)c(OC)cc1NC(=O)c1c(-c2ccccc2)noc1C,-34.8%,19.9%,-5.5%,-20.4%,-18.9%[12.7 µM]
Cc1ccccc1NC(=O)c1cccc(S(=O)(=O)Nc2cccc(C(=O)O)c2)c1,11.7%,20.3%,3.9%,-12.9%,x
O=C(COC(=O)c1ccccc1OC(F)F)Nc1ccc(N2CCCCC2)cc1,-5.8%,5.5%,4.2%,-23.3%,7.94µM*
CN1CCCN(S(=O)(=O)c2cccc(Cl)c2Cl)CC1,-20.9%,35.4%,4.3%,-7.1%,44.7µM*
O=C(CN1CCOCC1)Nc1ccc(F)cc1,-16.0%,69.2%,-5.5%,6.4%,17.9%
CC(=O)Nc1ccc(-c2ccc3nnc(C)n3n2)cc1,-5.9%,13.0%,2.6%,-13.3%,-6.5%
COc1ccc(N/C=C2\CCc3ccccc3C2=O)cc1,13.6%,54.3%,13.4%,15.1%,2µM*
COc1ccc(/C=C(/C(=O)c2cccs2)N2C=CC=CC2=C(C#N)C#N)cc1,-34.0%,-12.0%,u,u,8.91µM*
COc1ccc(N2CCN(CC(=O)Nc3ncc(C)s3)CC2)cc1,-12.0%,0.4%,30.9%,-29.5%,13.9%[2.33 µM]
O=C(CN1CCCCCC1)NCc1ccccc1,-7.2%,35.7%,3.9%,-7.1%,23.2%[59 µM]
O=[N+]([O-])c1cccc(/C=N/N2CCN(Cc3ccccc3)CC2)c1,25.1µM*,-13.0%,-7.3%,u,u
Cc1ccc(C)c(NC(=O)/C(C#N)=C/c2ccc(C(C)C)cc2)c1,-16.3%,19.4%,0.2%,-9.0%,-14.3%[59 µM]
Cc1ccc(C)c(N2CCN(S(=O)(=O)c3ccc4c(c3)C(C)(C)C(=O)N4C)CC2)c1,u,34.9%,6.0%,-22.5%,x
N#Cc1c(-c2cccnc2)cc(-c2ccccc2)nc1N,0.6%,57.6%,2.7%,15.9%,x
Oc1ccc(C=Nc2ccc(N3CCOCC3)cc2)c(O)c1,u,u,96.6%,22.4µM*,1.58µM*
COc1ccc2[nH]c3c(c2c1)CCN1C(=O)C(CC(=O)NCc2ccc(OC)c(OC)c2)C[C@H](C(=O)N2CCOCC2)[C@@]31CCC1CCCC1 (stereo not given in full),x,5.2%,29.0%,50.1µM*,x
CCc1cccc(C)c1NC(=S)NCc1ccc2[nH]c(C)cc2c1,39.8µM*,5.4%,8.5%,u,u
Cc1c(NC(=O)c2cc(-c3ccc(F)cc3)on2)c(=O)n(-c2ccccc2)n1C,0.7%,4.0%,0.2%,79.4µM*!,-7.6%[59 µM]
Cn1c2ccccc2c2c(C(=O)N3CCN(c4cccc(C(F)(F)F)c4)CC3)cn(C3CCCCC3)c(=O)c21,-23.2%,10.6%,-1.0%,-17.1%,-29.4%[59 µM]
NC(=O)c1cc[n+](CC2=C(C(=O)O)N3C(=O)[C@@H](NC(=O)[C@H](c4ccccc4)S(=O)(=O)[O-])[C@@H]3SC2)cc1,x,x,u,x,5.62µM*
O=C(NC1CCCCC1)c1ccccc1-c1ccccc1,3.9%,8.0%,1.6%,-7.3%,24.9%
CC(=O)n1c(-c2ccccc2)c(-c2ccccc2)n(C)c1=O,x,5.9%,31.6µM*,-8.3%,x
SMILES,BAZ2B inh,HP1b chromo inh,GLS inhibitor,JMJD2A Tudor inh,G9a block
O=C(O)/C=C/C(=O)c1ccc2c(c1)NC(=O)CO2,-7.3%,-20.7%,0.0%,-12.0%,3.16µM*
Cc1ccc(N2C(=O)C(CN3CCCC3)C2c2ccccc2)cc1 (stereo not given),-25.1%,-12.2%,-0.9%,-30.2%,-35.4%
Nc1ccc(S(=O)(=O)Nc2cc(Cl)c(N)c(Cl)c2)cc1,x,16.1%[57 µM],39.9%,-14.5%,x
O=C(c1n[nH]c2ccccc12)N1CCCCC1,-2.1%,42.1%,u,0.7%,-10.4%
CC(=O)N1CCc2cc(S(=O)(=O)NCCC(=O)NCCc3ccc(C)cc3)ccc21,6.6%,17.8%,8.5%,-4.3%,u
O=C(NCCC(=O)N1CCNC1=O)OCc1ccccc1,-1.4%,5.2%,0.8%,-16.0%,-44.9%[12.7 µM]
O=C1/C(=C/c2ccc([N+](=O)[O-])cc2)CCc2ccccc21,31.6µM*,x,x,x,u
Oc1ccc(-c2nc3ccc4ccccc4c3c3c2CCC3)cc1O,50.1µM*,u,-11.3%,u,u
C=CCNC(=S)NNC(=O)c1ccc2c(c1)OCO2,7.1%,40.3%,19.9%,-3.0%,1.6%
Cc1cccc(N2CCN(S(=O)(=O)c3ccc4c(c3)C(C)(C)C(=O)N4C)CC2)c1C,50.1µM*,-18.2%,0.8%,u,x
C/C(=N\NC(=O)c1ccc(NS(=O)(=O)c2cccs2)cc1)c1ccc(O)cc1O,10µM*,36.4%,u,-15.5%,x
CCOc1cc(N)c(Cl)cc1C(=O)NCC1CN(Cc2ccc(F)cc2)CCO1 (stereo not given),x,10.5%,2.3%,50.1µM*,0.0%[59 µM]
COc1ccc(NC(=O)CN2CCc3ccccc3C2)cc1OC,-15.0%,24.3%,0.0%,-7.9%,2.6%
Cc1cc(C)c2sc(N(CCCN(C)C)C(=O)c3ccc(S(=O)(=O)N4CCc5ccccc5C4)cc3)nc2c1,-19.9%,x,x,x,22.4µM*
O=C(NCCc1cccc(Cl)c1)c1cccc([N+](=O)[O-])c1,-6.1%,13.9%,1.6%,-19.2%,25.0%
Cc1ccc(CN2CC(C(=O)N3CCN(S(=O)(=O)c4cccc(F)c4)CC3)CC2=O)cc1 (stereo not given),-4.5%,15.5%,2.7%,-9.7%,u
CCNC(=O)/C(C#N)=C/c1c(N2CCN(c3ccc(OC)cc3)CC2)nc2c(C)cccn2c1=O,35.5µM*,u,-28.0%,20µM*,39.8µM*
CCc1cc(-c2n[nH]c(=S)n2N)n(C)n1,79.4µM*,u,-0.5%,8.91µM*,10µM*
O=C(O/N=C/c1ccc(Cl)cc1)C1CCCCC1,13.4%,47.2%,-7.8%,15.6%,39.8%
O=C(NNC(=O)C1CC2CCC1C2)c1sc2ccccc2c1Cl (stereo not given),-5.3%,37.9%,13.4%,-3.3%,1.0%[59 µM]
Cc1ccc(-n2nc(C(=O)N3CCN(c4cc(C)ccc4C)CC3)c3c4ccccc4n(C)c3c2=O)cc1,x,35.0%,-2.0%,-7.3%,-6.9%[59 µM]
NNC(=O)COc1ncn(-c2ccccc2)n1,-5.0%,18.3%,5.9%,-4.3%,9.7%[59 µM]
COc1ccc2c(c1)Sc1ccccc1N2,20µM*,28.2µM*,17.8µM*,39.8µM*,3.55µM*
N#CCN(CC#N)C(=O)C1c2ccccc2Oc2ccccc21,-6.5%,14.4%,64.8%,39.8µM*,x
Cc1nc(-c2ccccc2)sc1-c1ccn[nH]1,-5.5%,33.0%,14.5%,-12.3%,-6.8%
